This is a sample that favours compounds with a hit; in the whole collection about 11% have one here.
IMPase cell inh: qHTS Assay for Identifying the Cell-Membrane Permeable IMPase Inhibitors. Inositol monophosphatase 1 (Rattus norvegicus), P97697. CHO-M1 cells, IP1 accumulation, HTRF TR-FRET ratio. inhibition (IP1 accumulation), % at 46.1 µM. 120,000 tested, under 10 active. AID 901, 2007; active means well fitted curve in the direction sought with a large enough effect in the signal ratio, not every such curve was filed as active; inconclusive means small, poorly fitted or top-dose-only effect, or a change in a side signal; inactive means no such curve, though single readings can be large or run the other way; the % refers to the signal ratio;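 further: cells stimulated with carbachol in lithium chloride buffer; plate controls were DMSO basal wells for no effect and reference inhibitor wells for full effect; higher means more IMPase inhibition seen as more IP1 and lower FRET ratio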
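Seeded CHO-M1 cells were dosed with compound at up to 46 uM, stimulated with carbachol for 30 min, then lysed in IP-One detection reagents. Higher IP1 lowers the TR-FRET signal.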
PNC assembly inh: High Content Assay for Compounds that inhibit the Assembly of the Perinucleolar Compartment; PC3M PTB-GFP, PNC prevalence imaging, 16 h; stronger effect = lower value; activity change (PNC), negative = inhibition, % at 10 µM; 140,000 compounds, 3.1% hits; AID 2417, 2010;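 active means readout at or below -70, meaning at least 70% loss of cells showing the perinucleolar compartment, a nuclear body marking cancer cells; inconclusive means readout between -30 and a set limit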;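 further: plate controls were DMSO wells for no effect and camptothecin positive control wells for full effect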
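PC3M cells stably expressing PTB-GFP, 750–1000 cells/well, treated 16 h at 37 °C with compound (23 nl of library stock), in duplicate. After paraformaldehyde fixation and Hoechst stain, imaged at 20x; PNC prevalence scored by image analysis.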
IMPase Li inh: qHTS Assay for Identifying the Cell-Membrane Permeable IMPase Inhibitors: Potentiation with Lithium | Potency, µM (doses to about 59.4 µM), without a hit: top-dose activity, negative = IMPase inhibition, most hits filed as inhibitors | 210,000 compounds, 0.35% hits | CHO-M1 cells, IP1 TR-FRET (IP-One), carbachol + lithium; active means well fitted curve in the direction sought with a large enough effect; inconclusive means small, poorly fitted or top-dose-only effect, or another doubt; inactive means no such curve, though single readings can be large; an effect the other way counts as inactive or inconclusive;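 further: IP1 builds up when IMPase is blocked and the TR-FRET signal falls; potency means the concentration at half of the fitted maximal effect; plate controls were basal vehicle for no effect and high inhibitor control for full effect; nearly all actives have a fitted effect of over 50% in size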
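CHO-M1, 2000 cells/well, 16–30 h culture; cpd + low Li+, 30 min 37C; lysis with d2-IP1/Eu-anti-IP1 Ab, 10 min RT; TR-FRET 665/620 ratio and 620 channel; AC50 via Hill.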
HPGD inh: qHTS Assay for Inhibitors of HPGD (15-Hydroxyprostaglandin Dehydrogenase); 15-hydroxyprostaglandin dehydrogenase [NAD(+)] (Homo sapiens), P15428; purified HPGD, NADH fluorescence kinetic, PGE2 substrate; Potency, µM, for the others: at the highest dose activity change, negative = inhibition, actives largely listed as inhibitors; 150,000 compounds, 4.3% hits; AID 894, 2007; further: potency means the concentration at half of the fitted maximal effect
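NADH formation kinetics: reaction with 30 uM PGE2 and 1 mM NAD+ (final), 20 nM enzyme, Tris-HCl pH 8 with Tween 20, after 15 min compound preincubation at room temperature. Fluorescence change, last versus first of five reads.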
ALOX12 inhib: qHTS Assay for Inhibitors of 12-hLO (12-human lipoxygenase) | purified 12-hLO, xylenol orange hydroperoxide absorbance | 150,000 compounds, 0.12% hits | Potency, µM (highest dose often 57.1 µM), without a hit: top-dose activity change, negative = inhibition, hits mostly inhibitors | Polyunsaturated fatty acid lipoxygenase ALOX12 (Homo sapiens), P18054; active means well fitted curve in the direction sought with a large enough effect; inconclusive means small, poorly fitted or top-dose-only effect, or another doubt; inactive means no such curve, though single readings can be large; an effect the other way counts as inactive or inconclusive; further: potency means the concentration at half of the fitted maximal effect; nearly all actives have a fitted effect of over 55% in size
Target sequence (P18054 whole entry, looked up): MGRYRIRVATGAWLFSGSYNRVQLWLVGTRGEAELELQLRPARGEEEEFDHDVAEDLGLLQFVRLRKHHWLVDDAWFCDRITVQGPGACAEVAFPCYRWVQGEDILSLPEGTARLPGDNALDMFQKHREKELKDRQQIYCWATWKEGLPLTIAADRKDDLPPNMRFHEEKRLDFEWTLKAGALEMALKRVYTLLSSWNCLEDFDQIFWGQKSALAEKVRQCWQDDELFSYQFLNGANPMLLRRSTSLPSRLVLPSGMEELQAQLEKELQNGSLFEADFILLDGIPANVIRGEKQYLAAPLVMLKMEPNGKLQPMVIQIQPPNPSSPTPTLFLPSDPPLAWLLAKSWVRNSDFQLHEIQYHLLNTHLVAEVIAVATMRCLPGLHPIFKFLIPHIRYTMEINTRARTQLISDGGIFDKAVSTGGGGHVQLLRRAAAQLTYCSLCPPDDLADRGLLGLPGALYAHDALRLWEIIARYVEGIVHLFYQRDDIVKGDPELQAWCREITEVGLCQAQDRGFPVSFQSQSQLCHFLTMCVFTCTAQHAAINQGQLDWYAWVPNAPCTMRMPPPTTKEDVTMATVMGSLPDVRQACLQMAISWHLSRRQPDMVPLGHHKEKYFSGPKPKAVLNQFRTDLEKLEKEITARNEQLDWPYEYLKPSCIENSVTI
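Lipoxygenase turnover measured by absorbance at 573 and 405 nm after Fe-XO development. Human 12hLO 150 nM, arachidonate 40 uM, pH 7.0 Hepes buffer with detergent; 15 min compound preincubation, 30 min reaction.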
ALDH1A1 inh: qHTS Assay for Inhibitors of Aldehyde Dehydrogenase 1 (ALDH1A1). Purified ALDH1A1, NADH fluorescence, propionaldehyde substrate. 220,000 compounds, 7.3% hits. Potency, µM (doses to about 75.3 µM), for inactives: at the highest dose activity, negative = inhibition, usual class: inhibitors. AID 1030, 2008;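 further: potency means the concentration at half of the fitted maximal effect; plate controls were no enzyme wells and a reference inhibitor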
* hit, by the source's call; ? = inconclusive; . = no result shown; ! = not active in a repeat; [ ] = remark or other dose. Unless noted, the call rests on the fitted dose curve; in most records, active means well fitted inhibition curve with a large enough effect (not every such curve was filed as active); inconclusive means small, poorly fitted or top-dose-only effect, or another doubt; inactive means no such curve, though single readings can be large or run the other way. Unless noted, on the % scale 0 is the no-effect control and ±100 the full control effect.

SMILES | IMPase cell inh | PNC assembly inh | IMPase Li inh | HPGD inh | ALOX12 inhib | ALDH1A1 inh
CCCCCC(=O)NNC(=S)NC(=O)c1ccccc1[N+](=O)[O-] | . | . | 14% | . | . | -7%
Cc1cc(/C=C(\C#N)C(=O)OCC#N)c(C)n1CC(C)C | . | . | 13% | . | . | 25µM*
Cc1ccc(C2CN(C)C3(C(=O)Nc4ccccc43)C23COc2ccccc2C3=O)cc1 (stereo unspecified) | 14 | 46 | 30%[38.3 µM] | -12% | -20% | -14%
CCN(CC)S(=O)(=O)c1cc([N+](=O)[O-])ccc1N1CCC(C(N)=O)CC1 | . | . | 7% | . | . | ?
COc1ccc(S(=O)(=O)N2Cc3ccccc3CC2C(=O)Nc2nccs2)cc1OC (stereo unspecified) | -2 | ? | -3%[38.3 µM] | 4% | -3% | 4%
CCCCCCC1=Cc2cc(OC)c(OC)cc2C(CC(=O)/C=C/OC)O1 (stereo unspecified) | . | . | . | . | . | -2%[13.5 µM]
COc1ccc(C(=O)Nc2ccc(S(=O)(=O)N3CCCCC3C)cc2)c(OC)c1OC (stereo unspecified) | 0 | ? | 3%[38.3 µM] | ? | -6% | 18µM*
CCCn1c(-c2ccc(F)cc2)nc2c(NCCN3CCOCC3)nc(C)nc21 | . | . | -9% | -16% | -1% | -6%
O=C(CCCCCNC(=O)c1ccccc1)C[N+](=O)[O-] | . | . | 14% | . | . | 2.2µM*
CCOc1ccc2nc(SCc3ccc(OC)cc3)sc2c1 | . | 11 | 11% | -24% | 3% | -11%
CCN=C1S/C(=C\c2ccc(Sc3ccc(Cl)cc3)o2)C(=O)N1CC | -27 | -4 | 1%[38.3 µM] | -16% | -2% | -11%
CC(Sc1cnc2ccccc2n1)C(=O)O (stereo unspecified) | ? | -5 | 13µM* | -20% | -3% | -6%
CCC(Sc1ccc2nnc(-c3ccc(F)cc3)n2n1)C(=O)OC (stereo unspecified) | -8 | ? | 16%[38.3 µM] | -27% | -2% | ?
NC(=O)SCC(=O)Nc1ccccc1C(=O)O | . | . | . | . | . | -1%
S=C(NCc1ccco1)Nc1ccc(Cl)cc1 | . | -25 | 9% | 18µM* | -9% | ?
CCOC(=O)c1cnc2c(C)cc(C)cc2c1NCCN1CCOCC1 | 1 | . | . | . | . | .
C=CCn1cnc2c(c1=O)c1nc3ccccc3nc1n2/N=C/c1cccc(OC)c1 | 0 | 8 | 38%[38.3 µM] | -21% | -5% | 11µM*
CCSc1nc(=S)cc(C)[nH]1 | . | . | . | . | . | 28µM*
O=C(c1c(Cl)cccc1Cl)N1CCCCCC1 | -5 | 9 | 8%[38.3 µM] | 28µM* | -2% | 3%
O=C(NCc1ccco1)c1sc2cc(F)ccc2c1Cl | 4[0.0738 µM] | -13 | 6% | 25µM* | -5% | -10%
Cc1nc2ccccn2c1C(=O)N/N=C/c1cc(C)n(-c2ccc(Cl)cc2)c1C | 9 | -100* | 17% | ? | -1% | ?
CC(/C=C/c1cccc(Oc2ccc(F)cc2)c1)N(O)C(N)=O (stereo unspecified) | . | . | 7% | -11% | . | 5%
COc1ccc(-c2nc(S(=O)(=O)c3ccc(C)cc3)c(N3CCCCC3)o2)cc1 | -3 | . | . | . | . | .
S=C(NC1CCCCC1)N1CCC([C@H]2C=NC=N2)CC1 | -1[20.6 µM] | . | 11% | 1% | -3%[25.6 µM] | -3%[20.9 µM]
Cn1c(C(=O)NCCc2c[nH]c3ccccc23)cc2sccc21 | 3 | -81* | 10%[38.3 µM] | -13% | -12% | -12%
SMILES | IMPase cell inh | PNC assembly inh | IMPase Li inh | HPGD inh | ALOX12 inhib | ALDH1A1 inh
O=C(CN1CCOCC1)Nc1ccc2c(c1)OCO2 | . | . | 3% | . | . | -11%
COc1ccc(S(=O)(=O)N(CCc2ccccc2)CC(=O)NCc2ccc(C)cc2)cc1 | 4 | . | . | . | . | .
O=C(c1cccc(F)c1)N(Cc1nc2ccccc2c(=O)[nH]1)C1CCCC1 | . | . | 15% | . | . | -9%
C=CCSc1nc2c(c(=O)[nH]c(=O)n2C)n1Cc1ccc(C)cc1 | 2 | ? | -4% | 25µM* | 2% | -11%
COc1ccc(-n2nnc3c(=O)n(CC(=O)N4CCCc5ccccc54)cnc32)cc1 | 13 | -10 | -24%[38.3 µM] | ? | -3% | ?
C#CCSc1nc(-c2cccs2)ccc1C#N | ? | ? | 17%[38.3 µM] | ? | 0% | ?
Cc1cccc(NC(=O)C2CC(=O)n3cnnc3S2)c1 (stereo unspecified) | 2 | 12 | 17%[38.3 µM] | 10µM* | -3% | 0.71µM*
CC(C)[C@H](NC(=O)OC(C)(C)C)[C@@H](O)CC(=O)C(C)(C)C | . | . | . | . | . | 7%[13.5 µM]
CC(C)COc1ccc(C(=O)CCN2CCCCC2)cc1 | 10 | -20 | 13%[38.3 µM] | -17% | -12% | 0.1µM*
COc1cc(-c2nc3cccc(C)n3c2NCC2CCCO2)ccc1O (stereo unspecified) | . | . | 7% | . | . | ?
CC1=CS/C(=C(/C#N)C(=O)N2CCCCC2)N1c1ccccc1 | 2 | 14 | 27%[38.3 µM] | -9% | 4% | ?
CCOc1ccc(Oc2c(/C=N/NC(N)=O)c(C)nn2-c2ccccc2)cc1 | . | 24 | 22% | -8% | -10% | 32µM*
CCCCOc1ccc(-c2c(C(=O)Nc3ccccc3)c(C)[nH]c(=S)c2C#N)cc1 | . | . | 8.9µM* | . | . | 3.5µM*
COc1ccc(C(=O)CCNc2cccc(Cl)c2)cc1 | -3 | -16 | 8% | 0% | 1% | 3.2µM*
CCC(Sc1nc2cc3c(cc2c(=O)n1Cc1ccco1)OCO3)C(=O)NCCOC (stereo unspecified) | 0 | -24 | 3%[38.3 µM] | -5% | -8% | 2.2µM*
Cc1cccn2c(=O)c(C=Nc3ccc(Cl)cc3)c(NCCO)nc12 | -17 | -100* | 3% | ? | 9% | ?
CCOC(=O)C1=C(C)Nc2ccccc2N=C1NC(=O)Cc1ccc(OC)cc1 | -5 | 2 | 7% | -11% | 0% | -10%
CCOC(=O)c1sc(NC(=O)CN(CC(C)C)CC(C)C)c(C(=O)OCC)c1C | 2 | -110* | 29%[38.3 µM] | ? | 1% | 22µM*

Compound activity from PubChem.
